KDM5B inhibitor – KDM5B demethylase inhibition | hit rate 2.6% among 220,000 | KDM5B demethylase, FDH-coupled NADH fluorescence (FDH is formaldehyde dehydrogenase) | Potency, µM (doses to about 57.7 µM), usual class: inhibitors; active means well fitted inhibition curve with a large enough effect; further: 0% is about no effect; nearly all actives have a fitted effect of over 70% in size
Target sequence (Q9UGL1 whole entry, looked up): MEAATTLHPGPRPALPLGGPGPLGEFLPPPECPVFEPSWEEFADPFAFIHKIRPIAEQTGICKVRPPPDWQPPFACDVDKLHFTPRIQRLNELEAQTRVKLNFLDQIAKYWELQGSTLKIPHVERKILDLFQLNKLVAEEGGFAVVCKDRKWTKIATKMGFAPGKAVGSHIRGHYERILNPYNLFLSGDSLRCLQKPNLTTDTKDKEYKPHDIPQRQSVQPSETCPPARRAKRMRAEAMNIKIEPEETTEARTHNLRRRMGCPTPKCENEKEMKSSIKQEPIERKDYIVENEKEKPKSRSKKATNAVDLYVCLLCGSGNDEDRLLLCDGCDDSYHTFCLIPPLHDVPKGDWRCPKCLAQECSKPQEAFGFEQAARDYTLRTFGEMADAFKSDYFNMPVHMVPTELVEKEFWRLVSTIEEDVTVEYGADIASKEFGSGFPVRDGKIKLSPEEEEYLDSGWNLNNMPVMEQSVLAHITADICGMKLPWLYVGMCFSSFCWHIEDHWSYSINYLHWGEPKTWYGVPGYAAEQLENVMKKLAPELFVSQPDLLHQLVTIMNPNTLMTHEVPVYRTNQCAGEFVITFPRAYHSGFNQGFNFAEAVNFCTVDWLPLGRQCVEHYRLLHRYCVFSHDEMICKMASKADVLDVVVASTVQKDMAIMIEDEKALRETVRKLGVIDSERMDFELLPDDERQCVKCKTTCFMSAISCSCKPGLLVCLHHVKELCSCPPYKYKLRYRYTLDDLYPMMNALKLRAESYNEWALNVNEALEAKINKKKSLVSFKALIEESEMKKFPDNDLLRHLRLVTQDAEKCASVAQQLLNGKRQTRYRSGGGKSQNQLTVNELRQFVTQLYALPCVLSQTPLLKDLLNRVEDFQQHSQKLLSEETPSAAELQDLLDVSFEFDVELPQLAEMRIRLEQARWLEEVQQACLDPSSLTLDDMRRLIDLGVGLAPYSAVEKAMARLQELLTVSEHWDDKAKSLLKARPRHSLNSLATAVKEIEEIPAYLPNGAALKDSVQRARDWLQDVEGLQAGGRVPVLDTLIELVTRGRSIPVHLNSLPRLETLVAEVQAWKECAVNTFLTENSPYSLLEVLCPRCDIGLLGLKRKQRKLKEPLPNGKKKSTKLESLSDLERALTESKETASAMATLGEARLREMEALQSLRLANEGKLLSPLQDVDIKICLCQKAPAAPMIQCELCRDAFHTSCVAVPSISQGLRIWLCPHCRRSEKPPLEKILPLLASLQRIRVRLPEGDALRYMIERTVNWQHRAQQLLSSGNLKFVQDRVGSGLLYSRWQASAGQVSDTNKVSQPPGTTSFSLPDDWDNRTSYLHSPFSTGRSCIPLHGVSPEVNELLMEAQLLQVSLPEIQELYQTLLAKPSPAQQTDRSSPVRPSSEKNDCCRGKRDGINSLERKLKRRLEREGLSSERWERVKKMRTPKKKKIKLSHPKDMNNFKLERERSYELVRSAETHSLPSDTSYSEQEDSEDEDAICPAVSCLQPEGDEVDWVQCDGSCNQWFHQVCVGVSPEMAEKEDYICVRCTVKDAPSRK
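Coupled FDH/NAD⁺ fluorescence readout. KDM5BΔAP 200 nM final; compound titration, 10 min RT preincubation; substrate mix 12.5 µM H3K4me3, 25 µM 2-OG, 50 µM Fe(II), 100 µM ascorbate, 0.25 mM NAD⁺, 0.25 U/mL FDH; ΔRFU over 30 min.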
* marks the source's active call; other numbers are inactive results. This excerpt belongs to a sample that is enriched for hits. Potency means the concentration at half of the fitted maximal effect.

Screening COc1ccc(/C=C/C(=O)NCC(=O)N/N=C/c2cccs2)cc1 returned KDM5B inhibitor inactive.
Screening Cc1noc(C)c1S(=O)(=O)N1CCc2nc3cc(-c4ccccc4)[nH]n3c(=O)c2C1 returned KDM5B inhibitor 28.2µM*.
`CNC(=O)c1cc(-c2ccnc(NC(C)=O)c2)cc2c1OCCN2Cc1cccnc1` gave KDM5B inhibitor 39.8µM*.
Screening Cc1cnc(CC2CCN(S(=O)(=O)Cc3ccccc3)C2)n1C(C)C (centres undefined) returned KDM5B inhibitor inactive.
For Cc1ccc(-c2nc(CNC(=O)C3CCNC3)[nH]c2-c2ccccn2)cc1 (centres undefined) the results were KDM5B inhibitor inactive.
For O=C(Nc1ccccc1)N[C@H]1C[C@H]2C(=O)NC[C@@H](CCC(=O)N3CCN(c4ccccc4)CC3)N2C1 the results were KDM5B inhibitor inactive.
Screening COc1ccc(NC(=O)C2CCN(c3nc4ccccc4o3)CC2)c(OC)c1 returned KDM5B inhibitor inactive.
For CN(C)C[C@@H]1CN(C)C[C@H]1NS(=O)(=O)c1ccc(Cl)cc1 the results were KDM5B inhibitor inactive.
`Cc1ccc2nc(-c3ccc(Cl)c(NC(=O)COc4cccc(C)c4C)c3)oc2c1` gave KDM5B inhibitor inactive.
For COc1ccc(-c2noc([C@@H]3CCCN3C(=O)c3ccc(C)cc3)n2)cc1OC the results were KDM5B inhibitor inactive.
For CCNc1cc(N2CCC(CCC(=O)N3CCOCC3)CC2)ncn1 the results were KDM5B inhibitor inactive.
COc1ccc(C(=O)N2CCC(C3CCN(C)CC3)C2)cc1F (centres undefined) was read as KDM5B inhibitor inactive.
Screening CN1C[C@@H](NC(=O)c2ccccc2)C[C@H]1c1nc(-c2ccc(F)cc2)no1 returned KDM5B inhibitor inactive.
For Cc1ccc(C)c(NC(=O)C(=O)NCC(c2cccnc2)N2CCN(c3ccc(F)cc3)CC2)c1 (centres undefined) the results were KDM5B inhibitor inactive.
CCn1c(=O)c(=O)n(CC)c2cc(S(=O)(=O)Nc3ccc(C)cc3)ccc21 was read as KDM5B inhibitor inactive.
Cc1cc2n(n1)CCCN2C(=O)Nc1ccc(F)c(Cl)c1 was read as KDM5B inhibitor inactive.
Screening CCOc1cccc(-c2cc(C(=O)O)c3cc(C)ccc3n2)c1 returned KDM5B inhibitor inactive.
Screening Cc1nc(N2CCC(C(=O)Nc3ccc(F)c(Cl)c3)CC2)cc(C(F)(F)F)n1 returned KDM5B inhibitor inactive.
For CN(CCc1ccncc1)C(=O)c1cc(C2CC2)nc2ccccc12 the results were KDM5B inhibitor inactive.
Screening COc1ccc(-c2cc(-c3ccc(OC)nc3)cn3cncc23)cc1 returned KDM5B inhibitor inactive.
CC(C)CNC(=O)COC(=O)c1ccc2ccccc2n1 was read as KDM5B inhibitor inactive.
Screening COc1cccc2sc(N3CCN(C(=O)CS(=O)(=O)c4ccc(Cl)cc4)CC3)nc12 returned KDM5B inhibitor inactive.
Cc1nc(-c2cccc(S(=O)(=O)N3C[C@@H](N)C[C@H]3C(=O)NC(C)C)c2)no1 was read as KDM5B inhibitor inactive.
O=C(Nc1cccnc1)c1nc2c(o1)CCN(Cc1cccs1)CC2 was read as KDM5B inhibitor inactive.
COCCc1nncn1C1CCN(S(=O)(=O)c2ccc(Cl)cc2)CC1 was read as KDM5B inhibitor inactive.
For COc1ccccc1-c1nc(-c2nnn3c2COC(c2ccc(C)cc2)C3)no1 (centres undefined) the results were KDM5B inhibitor 12.6µM*.
N#Cc1ccccc1CN1CCCC1 was read as KDM5B inhibitor inactive.
COc1ccccc1CC(=O)N1CCc2c(nc3cc[nH]n3c2=O)C1 was read as KDM5B inhibitor 28.2µM*.
Screening COc1cc(NC(=O)Nc2nnc(N3CCCCCC3)s2)cc(OC)c1 returned KDM5B inhibitor inactive.
O=C(CN1C(=O)c2ccccc2S1(=O)=O)NCc1ccc(F)cc1 was read as KDM5B inhibitor inactive.
CCc1nc(-c2c3n(c(=O)n(Cc4ccc(C(F)(F)F)cc4)c2=O)CCCC3)no1 was read as KDM5B inhibitor inactive.
CNC(=O)c1c(NC(=O)Cc2coc3ccc(C)cc23)sc2c1CCCC2 was read as KDM5B inhibitor inactive.
For COc1ccccc1CNC(=O)CCC1CCN(S(=O)(=O)c2ccccc2)CC1 the results were KDM5B inhibitor inactive.
Cc1cc(-c2cc3c(nc2-c2ccccc2)nc(C(=O)NCCN(C)C)n3C)ccn1 was read as KDM5B inhibitor inactive.
Screening Cc1ccc(-c2nc3cnccn3c2NCCC(=O)N(C)C)cc1 returned KDM5B inhibitor 28.2µM*.
For CCOc1ccc(Nc2ccc3nonc3c2[N+](=O)[O-])cc1 the results were KDM5B inhibitor inactive.
COc1ccc(Cl)cc1-c1ncc2c(n1)OCCN(Cc1ccc(F)cc1F)C2=O was read as KDM5B inhibitor 35.5µM*.
Cc1noc(C)c1-c1cc2cc(CN(C)C)oc2c(NCC(C)C)n1 was read as KDM5B inhibitor inactive.
For O=C(Nc1cc(C(F)(F)F)ccc1Cl)C(Sc1n[nH]c(=O)[nH]c1=O)c1ccccc1 (centres undefined) the results were KDM5B inhibitor inactive.
